In the supplement of paper PMC8728848:
Shown is part of a subset that was picked to be rich in the strongest signals.

Experiments:
Experiment in all cases: glycan array binding signal (z-score within array); higher = stronger binding
Conditions in all cases: glycan notation: IUPAC condensed, linker removed
[1] = target: GlcNAc(b1-2)[GlcNAc(b1-6)]Man(a1-6)[GlcNAc(b1-2)Man(a1-3)]Man(b1-4)GlcNAc(b1-4)[Fuc(a1-6)]GlcNAc
How it was run: (§1)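 The Consortium for Functional Glycomics database supplied 3228 glycan arrays, of which those lacking an available protein sequence were dropped. The binding signal, a within-array Z-score, was averaged across arrays of the same protein sequence and across linkers. Negative scores can be read as non-binding.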

GlcNAc(b1-3)Gal(b1-4)Glc = target: GlcNAc(b1-3)Gal(b1-4)Glc
How it was run: as §1

[2] = target: GlcNAc(b1-3)Gal(b1-4)GlcNAc(b1-3)Gal(b1-4)GlcNAc(b1-3)Gal(b1-4)GlcNAc(b1-2)Man(a1-3)[GlcNAc(b1-3)Gal(b1-4)GlcNAc(b1-3)Gal(b1-4)GlcNAc(b1-3)Gal(b1-4)GlcNAc(b1-2)Man(a1-6)]Man(b1-4)GlcNAc(b1-4)GlcNAc
How it was run: as §1

[3] = target: GlcNAc(b1-3)Gal(b1-4)GlcNAc(b1-3)Gal(b1-4)GlcNAc(b1-3)Gal(b1-4)GlcNAc(b1-3)Gal(b1-4)GlcNAc(b1-2)Man(a1-3)[GlcNAc(b1-3)Gal(b1-4)GlcNAc(b1-3)Gal(b1-4)GlcNAc(b1-3)Gal(b1-4)GlcNAc(b1-3)Gal(b1-4)GlcNAc(b1-2)Man(a1-6)]Man(b1-4)GlcNAc(b1-4)GlcNAc
How it was run: as §1

[4] = target: GlcNAc(b1-3)Gal(b1-4)GlcNAc(b1-6)[GlcNAc(b1-3)]Gal(b1-4)GlcNAc
How it was run: as §1

GlcNAc(b1-3)GalNAc = target: GlcNAc(b1-3)GalNAc
How it was run: as §1

[5] = target: GlcNAc(b1-4)GlcNAc(b1-4)GlcNAc
How it was run: as §1

[6] = target: GlcNAc(b1-4)GlcNAc(b1-4)GlcNAc(b1-4)GlcNAc(b1-4)GlcNAc
How it was run: as §1

[7] = target: GlcNAc(b1-4)GlcNAc(b1-4)GlcNAc(b1-4)GlcNAc(b1-4)GlcNAc(b1-4)GlcNAc
How it was run: as §1

[8] = target: Man(a1-3)[Man(a1-6)]Man(b1-4)GlcNAc(b1-4)[Fuc(a1-6)]GlcNAc
How it was run: as §1

[9] = target: Neu5Ac(a2-3)Gal(b1-3)GlcNAc(b1-2)[Neu5Ac(a2-3)Gal(b1-3)GlcNAc(b1-4)]Man(a1-6)[Neu5Ac(a2-3)Gal(b1-3)GlcNAc(b1-2)Man(a1-3)]Man(b1-4)GlcNAc(b1-4)GlcNAc
How it was run: as §1

[10] = target: Neu5Ac(a2-3)Gal(b1-3)[Neu5Ac(a2-6)]GlcNAc(b1-3)[Fuc(a1-3)[Gal(b1-4)]GlcNAc(b1-6)]Gal(b1-4)Glc
How it was run: as §1

[11] = target: Neu5Ac(a2-3)Gal(b1-4)[Fuc(a1-3)]GlcNAc(b1-3)Gal(b1-4)GlcNAc
How it was run: as §1

[12] = target: Neu5Ac(a2-3)Gal(b1-4)[Fuc(a1-3)]GlcNAc(b1-6)[Gal(b1-3)]GalNAc
How it was run: as §1

[13] = target: Neu5Ac(a2-3)[GalNAc(b1-4)]Gal(b1-4)GlcNAc
How it was run: as §1

[14] = target: Neu5Ac(a2-6)Gal(b1-3)GlcNAc(b1-3)[Gal(b1-4)GlcNAc(b1-6)]Gal(b1-4)Glc
How it was run: as §1

[15] = target: Neu5Ac(a2-6)Gal(b1-4)GlcNAc(b1-2)Man(a1-3)Man(b1-4)GlcNAc(b1-4)GlcNAc
How it was run: as §1

[16] = target: Neu5Ac(a2-6)Gal(b1-4)GlcNAc(b1-2)Man(a1-6)[GlcNAc(b1-2)Man(a1-3)]Man(b1-4)GlcNAc(b1-4)GlcNAc
How it was run: as §1

[17] = target: Neu5Ac(a2-6)Gal(b1-4)GlcNAc(b1-3)Gal(b1-4)GlcNAc(b1-3)[Neu5Ac(a2-6)Gal(b1-4)GlcNAc(b1-3)Gal(b1-4)GlcNAc(b1-6)]GalNAc
How it was run: as §1

[18] = target: Neu5Ac(a2-6)Gal(b1-4)GlcNAc(b1-3)Gal(b1-4)GlcNAc(b1-6)[Gal(b1-3)]GalNAc
How it was run: as §1

Neu5Ac(a2-6)GalNAc = target: Neu5Ac(a2-6)GalNAc
How it was run: as §1

[19] = target: Neu5Ac(a2-6)GlcNAc(b1-4)GlcNAc(b1-4)GlcNAc
How it was run: as §1

[20] = target: Neu5Ac(a2-8)Neu5Ac(a2-3)Gal(b1-3)GalNAc(b1-4)[Neu5Ac(a2-8)Neu5Ac(a2-3)]Gal(b1-4)Glc
How it was run: as §1

[21] = target: Neu5Ac(a2-8)Neu5Ac(a2-8)Neu5Ac(a2-3)[Gal(b1-3)GalNAc(b1-4)]Gal(b1-4)Glc
How it was run: as §1

[22] = target: Neu5Ac(a2-8)Neu5Ac(a2-8)Neu5Ac(a2-3)[GalNAc(b1-4)]Gal(b1-4)Glc
How it was run: as §1

B1: Nc3LysM (protein)
chain: QFTVPPDTTAEPNTIKTCTWWHVAGSGDSCTSIASTYGITSEQFARWDMETTDSPKNPSVATACKLTVGNSYCIENNFGQDDPPTPSISSSTLIGTATTSTTASTTTGNGISTPTPIQEGMETATTTTSSGNGITTPTPTQAGMETVGNCDRFHLVKSGDQCGTIASTYGITLANFYSWNPAVGTSCQSLWLDTYVCVRTIGFVPPKTTTTTTKKPTSTTSAGGVATPTPTQPGMETVSGCKKFHKGRGNVSTVASGDQCGTIATRYGISLANFYSWNPAVGSSCQTLWLDYYVCVGR
With B1 the “glycan array binding signal (z-score)” value [1] was -0.037, the “glycan array binding signal (z-score)” value (GlcNAc(b1-3)Gal(b1-4)Glc) was -0.132 and the “glycan array binding signal (z-score)” value [2] was -0.013. For the same binder, the “glycan array binding signal (z-score)” value [3] was -0.036, the “glycan array binding signal (z-score)” value [4] was 0.184 and the “glycan array binding signal (z-score)” value (GlcNAc(b1-3)GalNAc) was 0.056. For the same binder, the “glycan array binding signal (z-score)” value [5] was 2.52, the “glycan array binding signal (z-score)” value [6] was 17.3 and the “glycan array binding signal (z-score)” value [7] was 16.7. The “glycan array binding signal (z-score)” value [8] was 0.04, the “glycan array binding signal (z-score)” value [9] was 0.123 and the “glycan array binding signal (z-score)” value [10] was -0.004. For the same binder, the “glycan array binding signal (z-score)” value [11] was 0.009, the “glycan array binding signal (z-score)” value [12] was -0.127 and the “glycan array binding signal (z-score)” value [13] was -0.172. The “glycan array binding signal (z-score)” value [14] was -0.162, the “glycan array binding signal (z-score)” value [15] was 0.14 and the “glycan array binding signal (z-score)” value [16] was 0.31. For the same binder, the “glycan array binding signal (z-score)” value [17] was 0.111, the “glycan array binding signal (z-score)” value [18] was -0.099 and the “glycan array binding signal (z-score)” value (Neu5Ac(a2-6)GalNAc) was 0.071. For the same binder, the “glycan array binding signal (z-score)” value [19] was -0.143, the “glycan array binding signal (z-score)” value [20] was -0.231 and the “glycan array binding signal (z-score)” value [21] was 0.394. For the same binder, the “glycan array binding signal (z-score)” value [22] was -0.059.
